Bioassay records deposited in PubChem by National Center for Advancing Translational Sciences (NCATS).
Most compounds without a hit are left out; they make up all but 2.8% or so of the library.
B2AR arrestin – recruits beta-arrestin to the human beta2-adrenergic receptor; P07550; beta-arrestin recruitment to beta2AR, cell-based reporter; Potency, µM (doses to about 46.1 µM), for the others: top-dose activation, actives largely listed as activators; 330,000 tested, 0.02% active; active means well fitted activation curve with a large enough effect; inconclusive means small, poorly fitted or top-dose-only effect;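 further: potency means the concentration at half of the fitted maximal effect; 0% = DMSO controls and full agonism = EC100 isoproterenol or metaproterenol; nearly all actives have a fitted effect of over 65% in size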
D3 antag – blocks the human D3 dopamine receptor; P35462; D3R cells, DiscoveRx beta-arrestin luminescence, antagonist mode; hits give low values; max response, negative = inhibition, %; 360,000 tested, 2.5% active; in the data active means max response below about -50%; inconclusive means no clear call, values can overlap the other calls; further: on the % scale 0 is the no-effect control and ±100 the full control effect
Target sequence (P35462 whole entry, looked up): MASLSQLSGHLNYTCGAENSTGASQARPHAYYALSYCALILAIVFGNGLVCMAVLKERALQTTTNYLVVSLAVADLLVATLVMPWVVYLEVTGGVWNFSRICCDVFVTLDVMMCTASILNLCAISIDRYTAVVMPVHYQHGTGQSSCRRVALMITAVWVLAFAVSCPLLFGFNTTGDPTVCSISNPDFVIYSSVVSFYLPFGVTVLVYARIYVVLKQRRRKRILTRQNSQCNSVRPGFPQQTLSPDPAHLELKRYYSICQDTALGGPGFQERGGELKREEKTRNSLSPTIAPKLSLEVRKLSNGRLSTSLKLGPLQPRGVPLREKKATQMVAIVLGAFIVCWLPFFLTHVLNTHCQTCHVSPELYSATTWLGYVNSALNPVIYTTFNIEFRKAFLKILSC
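Cells plated overnight at 1500 cells/well, then exposed to library compounds with dopamine controls for 90 minutes at 37 degrees C. DiscoveRx reagent added for 30–60 minutes at room temperature; luminescence read, quantitative HTS format.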
Giardia killer – kills Giardia lamblia | 340,000 tested, 0.15% active | Giardia lamblia trophozoite viability | activity change, % at 7.66 µM, hits read low; in the data active means activity change below about -80%; inconclusive means between about -30% and that limit;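 further: parasites exposed to compound for two days anaerobically before the ATP read; on the % scale 0 is the no-effect control and ±100 the full control effect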
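Luminescent ATP signal served as the viability read-out, measured 15-30 min after adding ATP detection reagent to trophozoites that had been incubated with compounds for 48 hrs at 37 deg C anaerobically at 100 cells/well.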
DRD3 agonist – activates the human D3 dopamine receptor; 410,000 tested, 0.58% active; D3R DiscoveRx beta-arrestin cells, luminescence, 90 min; max activation, %; P35462; in the data active means max activation above about 30%; further: 0% is about no effect
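Agonist-mode cell screen: cells plated at 1500/well and incubated overnight at 37 °C, then exposed to library compounds for 90 min at 37 °C. Detection reagent was added for 30–60 min at room temperature, and luminescence was read.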
An asterisk follows results filed as active; u = inconclusive; x = not tested or not shown; ! = not active in a repeat; [ ] = another dose, or the depositor's remark.

SMILES	B2AR arrestin	D3 antag	Giardia killer	DRD3 agonist
CC(=O)N1CCc2cc(S(=O)(=O)NC(Cc3ccccc3)C(=O)Nc3cc(C)ccn3)ccc21 (stereo not drawn)	0%	-71*	-11	-12
O=S(=O)(c1ccc(C(F)(F)F)cc1)N1CCN(c2nc(-c3cccs3)nc3ccccc23)CC1	x	x	3	x
C=CCSc1nc2ccccc2n1C(=O)/C=C/c1cc(OC)c(OC)c(OC)c1	0%	-61*	4	-54
O=C(COc1cc(F)ccc1[N+](=O)[O-])N1N=C(c2cccs2)CC1c1ccco1 (stereo not drawn)	3%	-55*	8	-2
CO[C@H]1C=CO[C@@]2(C)Oc3c(C)c(O)c4c(O)c(c5c(c4c3C2=O)=NC2(CCN(CC(C)C)CC2)N=5)NC(=O)/C(C)=C\C=C/[C@H](C)[C@H](O)[C@@H](C)[C@@H](O)[C@@H](C)[C@H](OC(C)=O)[C@@H]1C	x	x	x	8
CC(C)c1ccc(S(=O)(=O)N2CCN(CC(=O)Nc3ccccc3C(F)(F)F)CC2)cc1	x	x	x	15
CC(CN1CCN(C)CC1)OC(=O)c1ccccc1Cl (stereo not drawn)	0%	-52*	15	-2
COc1ccccc1Cc1c(-c2cccc(Br)c2)nc2ccc(Cl)cn12	x	-50*	x	-10
OC(COc1ccc(Cl)cc1)CN1CCCCC1 (stereo not drawn)	-1%	-55*	-5	-20
Cc1cc(Br)cn2c(Cc3ccccc3)c(-c3cccc(Br)c3)nc12	x	-51*	x	-12
COc1ccccc1NS(=O)(=O)c1ccc(C)c(C(=O)NC2CCN(Cc3ccccc3)CC2)c1	-1%	u	u	-13
S=C(NCc1ccc(Cl)cc1)NC1CCN(Cc2ccccc2)CC1	0%	-66*	2	-16
O=C(O)Cn1nnnc1SCC(=O)Nc1ccccc1F	0%	12	23	-3
CCc1ccc(CN2CCN(c3ncccn3)CC2)cc1	-1%	u	-15	61*
CCOc1ccccc1C(=O)NCC(c1ccc(N(C)C)cc1)N1CCc2ccccc21 (stereo not drawn)	x	x	x	6
Cc1ccc(C(=O)CSC2=C(C#N)C(c3ccco3)C3=C(CC(C)(C)CC3=O)N2)cc1 (stereo not drawn)	0%	-59*	-13	-1
C=CCNCCCOc1ccc(Cl)cc1C(C)(C)C	-1%	13	-3	-18
FC(F)(F)c1cc(-c2cccs2)nc(-n2cc(Br)cn2)n1	0%	16	-16	10
CCCCc1ccc(NC(=S)NCc2cccc(OC)c2)cc1	0%	14	-1	-2
Cc1cc(NS(=O)(=O)c2ccc(NC(=O)C(F)(F)F)cc2)nc(C)n1	0%	-9	-9	30*
COc1ccc(NC(=O)Nc2cccc3c2O[C@H](CN(C)C(=O)Nc2ccc(OC)cc2)[C@@H](C)CN([C@H](C)CO)C3=O)cc1	0%	65	12	33*
CCOc1ccc(-c2nc(C(N)=O)c3c(n2)n(-c2ccc4c(c2)OCO4)c(=O)n3CC)cc1	x	x	x	-11
CC1=C(C(=O)OC2CCCCC2)C(c2ccc(C)o2)C2=C(CCCC2=O)N1 (stereo not drawn)	-1%	-50*	-9	1
CCOCCN1CCN(C2c3ccccc3CSc3ccccc32)CC1 (stereo not drawn)	x	-76*	-1	-34
Cc1cccc(C)c1NC(=O)C1=C(O)c2ccccc2N(C)S1(=O)=O	0%	-52*	-9	6
SMILES	B2AR arrestin	D3 antag	Giardia killer	DRD3 agonist
Cc1ccc[n+](C(C)C(=O)Nc2ccc([N+](=O)[O-])cc2C)c1 (stereo not drawn)	-1%	1	-5	-14
O=C(CSc1ccc(Cl)cc1)N/N=C/c1ccc([N+](=O)[O-])o1	1%	-9	-95*	0
CC(=O)NC(c1cc(F)c2cccnc2c1O)C(C)C (stereo not drawn)	0%	x	x	x
CC(=O)Nc1ccc(NC(=O)C(C)OC(=O)CNS(=O)(=O)/C=C/c2ccc(C)cc2)cc1 (stereo not drawn)	0%	-54*	-11	2
C[C@@H]1C(=O)N(S(=O)(=O)c2ccc([N+](=O)[O-])cc2)[C@H]1c1ccccc1	x	x	25	x
O=C(NN=C1CCCC1)C1COc2ccccc2O1 (stereo not drawn)	0%	-7	-23	43*
CC(=O)c1ccc(OCC(O)COc2ccc(C(C)=O)cc2)cc1	0%	-14	-6	0
CCCCCC(=O)N(O)C1CC(=O)N(c2ccccc2)C1=O (stereo not drawn)	0%	-86*	-23	-4
Cc1nc(-c2ccc(NC(=O)C(C)(C)C)cc2)c(-c2ccccc2)o1	0%	21	8	11
CC(=O)Nc1ccc(NC(=O)Cn2cnc3c(cnn3C(C)(C)C)c2=O)cc1	0%	19	-7	-6
Cc1ccccc1NC(=O)c1ccc(CN2CCC(Cc3ccccc3)CC2)cc1	0%	-64*	24	-19
COc1ccc(CN(Cc2ccccc2)C(=O)C2CC2)cc1COc1ccc(NC(C)=O)cc1	x	x	6	x
CCCCN1CCC(CN2C(=S)NC[C@@H]2CC(C)C)CC1	x	-80*	-22	-46
CCN(Cc1ccccc1)C(=O)c1[nH]c2ccc(OC)cc2c1C	0%	7	17	3
COc1ccc2c(c1)CO[C@]21O[C@H](CCO)C[C@H](O)[C@H]1O	x	-69*	x	-12
COC(=O)c1ccccc1NC1=C/C(=N\S(=O)(=O)c2ccc(C(=O)O)cc2)c2ccccc2C1=O	0%	-99*	2	-25
COc1ccccc1NS(=O)(=O)c1cccc(C(=O)NCC(c2cccs2)N(C)C)c1 (stereo not drawn)	x	-85*	29	-18
NNC(=O)CN1C(c2ccccc2)=Nc2ccc(Br)cc2C1c1ccccc1 (stereo not drawn)	0%	-18	-13	-11
CCC(C)NCCOCCOc1ccc(C)cc1Br (stereo not drawn)	0%	-70*	34	-13
CC1CCN(CCCOc2ccc(Cl)cc2Br)CC1	0%	-89*	13	-23
CCc1nnc(NC(=O)CCC(=O)N2CCN(CCOc3ccc(C)cc3)CC2)s1	0%	0	2	45*
CCOC(=O)C1CCN(Cc2ccc(OCc3ccccc3)c(OC)c2)CC1	0%	2	-19	-8
CCCc1ccc(OCC(O)CN2CCc3ccccc3C2)cc1 (stereo not drawn)	0%	-94*	25	-19
Cc1cccc(OCC(=O)Nc2cccc(C(=O)OCc3cc(=O)n4nc(C(C)C)sc4n3)c2)c1	x	x	x	6
CC(C)(C)c1ccc2c(S(=O)(=O)O)c(C(C)(C)C)ccc2c1	x	x	x	11
SMILES	B2AR arrestin	D3 antag	Giardia killer	DRD3 agonist
C=C1/C(=C\C=C2/CCC[C@]3(C)[C@@H]([C@H](C)OCCC(C)(C)O)CC[C@@H]23)C[C@@H](O)C[C@@H]1O	x	x	x	0
CC1CCN(Cc2c(C#N)c3ccccc3n2C)CC1	0%	-75*	-1	1
COc1cc(OC)c(NC(=O)CN(C)S(=O)(=O)c2ccc3c(c2)CCCC(=O)N3)cc1Cl	x	x	x	8
CC1(Oc2cccc(C#N)c2)CCN(Cc2ccc(-c3ccccn3)cc2)C1 (stereo not drawn)	x	-12	x	-6
CCCCc1cn([C@@H](CCCCNC(=O)OC(C)(C)C)C(=O)N2CCN(C(=O)OC(C)(C)C)CC2)nn1	-1%	5	24	2
COc1ccccc1C(=O)NC1CC2CCCC(C1)N2Cc1ccccc1 (stereo not drawn)	x	-112*	x	4
Oc1ccccc1C1C=C(c2ccc3c(c2)OCO3)NC(c2ccc(Br)cc2)N1 (stereo not drawn)	x	x	-9	x
Cc1ccc(CN2C(=O)C(Cc3ccccc3)Nc3ncnc(N4CCCCC4)c32)cc1 (stereo not drawn)	0%	-84*!	-20	-22
CC(NS(=O)(=O)c1ccc2c(c1)CCN2C(=O)CCCC(=O)O)c1ccccc1 (stereo not drawn)	x	x	x	-13
